Data from paper PMC7862700, “An all-to-all approach to the identification of sequence-specific readers for epigenetic DNA modifications on cytosine”.

How the values were obtained:
Test in all cases: DAPPL (digital affinity profiling via proximity ligation, sequencing); 10 mM Tris-HCl pH 7.5, 50 mM NaCl, 1 mM DTT, 4% glycerol, room temperature, 30 min; GST-TFs on glutathione beads, 16-mer random dsDNA library, 0.1% formaldehyde crosslink after washing; high values mean tight binding
FLI1 = target: T1, FLI1 (Homo sapiens, UniProt Q01543 1-452); settings: protein: recombinant; tags: N-terminal GST; dsDNA, one strand shown
T1 sequence: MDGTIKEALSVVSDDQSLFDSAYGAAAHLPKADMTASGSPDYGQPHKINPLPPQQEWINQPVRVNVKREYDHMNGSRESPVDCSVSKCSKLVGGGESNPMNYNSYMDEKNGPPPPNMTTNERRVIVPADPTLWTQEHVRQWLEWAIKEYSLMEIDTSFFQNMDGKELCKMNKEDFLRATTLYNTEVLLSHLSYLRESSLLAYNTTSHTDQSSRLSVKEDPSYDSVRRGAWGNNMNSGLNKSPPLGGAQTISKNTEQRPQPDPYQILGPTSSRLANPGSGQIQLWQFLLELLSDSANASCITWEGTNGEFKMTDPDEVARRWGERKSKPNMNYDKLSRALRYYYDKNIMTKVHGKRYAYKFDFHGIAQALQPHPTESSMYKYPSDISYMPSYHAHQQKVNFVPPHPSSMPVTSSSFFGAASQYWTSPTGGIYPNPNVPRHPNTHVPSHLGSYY
Summary of the method: (§1)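 Pools of DNA-barcoded human transcription factors, expressed in yeast as GST fusions on glutathione beads and combined with a tag-only sample, were incubated with 200 nmole of a 16-mer random double-stranded DNA library. Incubation took 30 min at room temperature in Tris/NaCl/DTT/glycerol buffer and was followed by washing, 0.1% formaldehyde crosslinking, proximity ligation (BsaI/T4 ligase, 1 h, 37 °C), PCR amplification and sequencing on an Illumina NextSeq500. Binding signal is the ratio of a hexamer's read frequency for a factor to its frequency for the tag-only sample.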

ELK1 = target: T2, ELK1 (Homo sapiens, UniProt P19419 1-428); settings: protein: recombinant; tags: N-terminal GST; dsDNA, one strand shown
T2 sequence: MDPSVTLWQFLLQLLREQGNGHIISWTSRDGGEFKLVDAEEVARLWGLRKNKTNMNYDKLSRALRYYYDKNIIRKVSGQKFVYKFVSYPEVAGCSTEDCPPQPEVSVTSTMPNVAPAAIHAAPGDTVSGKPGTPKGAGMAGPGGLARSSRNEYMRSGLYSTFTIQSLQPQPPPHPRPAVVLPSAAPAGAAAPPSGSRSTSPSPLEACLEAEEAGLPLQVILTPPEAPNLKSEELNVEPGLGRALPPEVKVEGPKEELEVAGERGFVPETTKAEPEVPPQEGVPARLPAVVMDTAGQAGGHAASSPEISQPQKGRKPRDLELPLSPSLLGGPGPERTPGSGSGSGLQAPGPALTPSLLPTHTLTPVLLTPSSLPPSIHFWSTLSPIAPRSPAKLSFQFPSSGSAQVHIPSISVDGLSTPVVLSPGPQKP
Summary of the method: as §1

GABPA = target: T3, GABPA (Homo sapiens, UniProt Q06546 1-454); settings: protein: recombinant; tags: N-terminal GST; dsDNA, one strand shown
T3 sequence: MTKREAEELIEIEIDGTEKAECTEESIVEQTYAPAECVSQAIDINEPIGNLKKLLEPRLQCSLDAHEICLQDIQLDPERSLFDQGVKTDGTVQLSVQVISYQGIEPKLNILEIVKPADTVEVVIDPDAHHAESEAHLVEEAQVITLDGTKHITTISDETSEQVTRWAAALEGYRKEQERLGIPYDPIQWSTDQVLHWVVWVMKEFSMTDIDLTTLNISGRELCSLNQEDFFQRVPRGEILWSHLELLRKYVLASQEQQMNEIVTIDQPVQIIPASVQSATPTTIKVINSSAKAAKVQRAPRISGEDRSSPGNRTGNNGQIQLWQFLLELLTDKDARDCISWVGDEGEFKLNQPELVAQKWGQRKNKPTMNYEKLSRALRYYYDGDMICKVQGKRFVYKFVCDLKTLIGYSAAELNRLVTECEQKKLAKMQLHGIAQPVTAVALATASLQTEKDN
Summary of the method: as §1

ERG = target: T4, ERG (Homo sapiens, UniProt P11308 1-479); settings: protein: recombinant; tags: N-terminal GST; dsDNA, one strand shown
T4 sequence: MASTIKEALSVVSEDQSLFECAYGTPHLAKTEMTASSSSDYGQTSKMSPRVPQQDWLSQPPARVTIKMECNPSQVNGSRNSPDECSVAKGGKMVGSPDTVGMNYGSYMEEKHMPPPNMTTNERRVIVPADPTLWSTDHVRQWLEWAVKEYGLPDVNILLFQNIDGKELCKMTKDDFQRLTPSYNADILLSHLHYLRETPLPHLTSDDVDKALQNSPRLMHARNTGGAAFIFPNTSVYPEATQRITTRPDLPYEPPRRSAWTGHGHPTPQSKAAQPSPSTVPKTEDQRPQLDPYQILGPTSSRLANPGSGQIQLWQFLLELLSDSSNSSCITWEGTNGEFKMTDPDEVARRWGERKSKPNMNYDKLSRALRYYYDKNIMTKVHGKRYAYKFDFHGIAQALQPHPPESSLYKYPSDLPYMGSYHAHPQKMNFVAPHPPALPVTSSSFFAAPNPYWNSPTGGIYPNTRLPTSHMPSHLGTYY
Summary of the method: as §1

ELF1 = ELF1 (Homo sapiens, UniProt P32519 1-619); settings: protein: recombinant; tags: N-terminal GST; dsDNA, one strand shown
Chain of ELF1 (P32519 whole entry): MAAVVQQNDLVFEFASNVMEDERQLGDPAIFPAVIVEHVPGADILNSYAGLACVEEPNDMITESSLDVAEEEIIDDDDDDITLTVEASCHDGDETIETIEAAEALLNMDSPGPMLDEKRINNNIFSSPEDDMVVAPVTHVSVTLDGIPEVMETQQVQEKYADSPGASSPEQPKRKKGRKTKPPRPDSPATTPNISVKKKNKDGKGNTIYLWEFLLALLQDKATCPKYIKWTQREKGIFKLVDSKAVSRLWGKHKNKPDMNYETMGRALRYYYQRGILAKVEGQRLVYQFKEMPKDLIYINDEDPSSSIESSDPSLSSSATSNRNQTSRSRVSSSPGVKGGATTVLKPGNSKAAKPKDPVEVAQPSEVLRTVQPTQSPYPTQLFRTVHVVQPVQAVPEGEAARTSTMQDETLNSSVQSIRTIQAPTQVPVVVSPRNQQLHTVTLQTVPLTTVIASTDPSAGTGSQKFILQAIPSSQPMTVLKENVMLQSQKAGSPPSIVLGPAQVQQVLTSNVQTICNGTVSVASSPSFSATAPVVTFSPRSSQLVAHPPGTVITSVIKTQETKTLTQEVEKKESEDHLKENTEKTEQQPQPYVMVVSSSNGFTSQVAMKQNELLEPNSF
Summary of the method: as §1

EHF = target: T5, EHF (Homo sapiens, UniProt Q9NZC4 1-300); settings: protein: recombinant; tags: N-terminal GST; dsDNA, one strand shown
T5 sequence: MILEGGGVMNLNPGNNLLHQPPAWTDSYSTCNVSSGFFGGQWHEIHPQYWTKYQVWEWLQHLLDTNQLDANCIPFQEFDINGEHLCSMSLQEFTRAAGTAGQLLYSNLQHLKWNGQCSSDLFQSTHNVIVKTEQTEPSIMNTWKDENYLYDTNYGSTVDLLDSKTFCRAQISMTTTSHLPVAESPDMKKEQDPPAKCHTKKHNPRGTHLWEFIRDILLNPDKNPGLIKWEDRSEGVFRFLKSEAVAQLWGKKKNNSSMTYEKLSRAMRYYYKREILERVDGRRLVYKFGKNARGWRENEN
Summary of the method: as §1

SPI1 = SPI1 (Homo sapiens, UniProt P17947 1-270); settings: protein: recombinant; tags: N-terminal GST; dsDNA, one strand shown
Summary of the method: as §1

SPIB = SPIB (Homo sapiens, UniProt Q01892 1-262); settings: protein: recombinant; tags: N-terminal GST; dsDNA, one strand shown
Chain of SPIB (Q01892 whole entry): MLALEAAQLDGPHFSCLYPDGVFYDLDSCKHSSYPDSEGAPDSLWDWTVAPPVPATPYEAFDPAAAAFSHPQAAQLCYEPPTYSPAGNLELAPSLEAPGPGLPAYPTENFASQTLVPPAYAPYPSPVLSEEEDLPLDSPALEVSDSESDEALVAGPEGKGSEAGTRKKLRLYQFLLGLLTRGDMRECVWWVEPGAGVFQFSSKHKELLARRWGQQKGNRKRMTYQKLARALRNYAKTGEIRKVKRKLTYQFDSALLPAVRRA
Summary of the method: as §1

ELK3 = target: T6, ELK3 (Homo sapiens, UniProt P41970 1-407); settings: protein: recombinant; tags: N-terminal GST; dsDNA, one strand shown
T6 sequence: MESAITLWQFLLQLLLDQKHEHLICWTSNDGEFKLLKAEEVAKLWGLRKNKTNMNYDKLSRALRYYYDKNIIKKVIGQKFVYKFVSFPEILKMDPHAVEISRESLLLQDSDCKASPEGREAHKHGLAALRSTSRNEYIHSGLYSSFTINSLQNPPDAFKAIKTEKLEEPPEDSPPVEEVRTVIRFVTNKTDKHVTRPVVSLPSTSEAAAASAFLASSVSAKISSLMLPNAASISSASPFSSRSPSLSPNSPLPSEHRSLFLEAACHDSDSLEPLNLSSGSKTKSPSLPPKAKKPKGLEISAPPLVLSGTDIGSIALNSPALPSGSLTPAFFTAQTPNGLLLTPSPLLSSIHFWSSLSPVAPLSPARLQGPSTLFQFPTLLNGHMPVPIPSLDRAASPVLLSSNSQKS
Summary of the method: as §1

FEV = target: T7, FEV (Homo sapiens, UniProt Q99581 1-238); settings: protein: recombinant; tags: N-terminal GST; dsDNA, one strand shown
T7 sequence: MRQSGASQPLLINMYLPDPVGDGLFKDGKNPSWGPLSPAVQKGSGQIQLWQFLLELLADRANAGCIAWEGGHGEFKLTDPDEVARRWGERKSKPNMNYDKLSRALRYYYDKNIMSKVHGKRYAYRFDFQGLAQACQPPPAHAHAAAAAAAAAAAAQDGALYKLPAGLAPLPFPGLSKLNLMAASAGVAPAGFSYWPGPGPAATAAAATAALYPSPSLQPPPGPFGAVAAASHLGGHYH
Summary of the method: as §1

ETV5 = ETV5 (Homo sapiens, UniProt P41161 1-510); settings: protein: recombinant; tags: N-terminal GST; dsDNA, one strand shown
Chain of ETV5 (P41161 whole entry): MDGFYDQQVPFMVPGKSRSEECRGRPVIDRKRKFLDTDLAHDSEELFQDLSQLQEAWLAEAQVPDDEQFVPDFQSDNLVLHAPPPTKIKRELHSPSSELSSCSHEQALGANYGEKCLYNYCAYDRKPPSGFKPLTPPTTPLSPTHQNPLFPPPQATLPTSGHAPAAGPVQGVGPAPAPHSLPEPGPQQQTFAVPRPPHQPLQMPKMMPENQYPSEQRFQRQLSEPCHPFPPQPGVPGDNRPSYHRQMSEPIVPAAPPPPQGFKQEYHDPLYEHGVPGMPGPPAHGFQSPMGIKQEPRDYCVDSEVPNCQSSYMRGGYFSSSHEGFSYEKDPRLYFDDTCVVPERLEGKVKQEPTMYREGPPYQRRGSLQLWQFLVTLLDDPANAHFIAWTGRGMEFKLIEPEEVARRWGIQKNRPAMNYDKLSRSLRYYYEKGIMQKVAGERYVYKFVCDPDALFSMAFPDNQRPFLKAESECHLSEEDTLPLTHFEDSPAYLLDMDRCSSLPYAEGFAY
Summary of the method: as §1

HSF1 = HSF1 (Homo sapiens, UniProt Q00613 1-529); settings: protein: recombinant; tags: N-terminal GST; chain copies: 3; dsDNA, one strand shown
Chain of HSF1 (Q00613 whole entry): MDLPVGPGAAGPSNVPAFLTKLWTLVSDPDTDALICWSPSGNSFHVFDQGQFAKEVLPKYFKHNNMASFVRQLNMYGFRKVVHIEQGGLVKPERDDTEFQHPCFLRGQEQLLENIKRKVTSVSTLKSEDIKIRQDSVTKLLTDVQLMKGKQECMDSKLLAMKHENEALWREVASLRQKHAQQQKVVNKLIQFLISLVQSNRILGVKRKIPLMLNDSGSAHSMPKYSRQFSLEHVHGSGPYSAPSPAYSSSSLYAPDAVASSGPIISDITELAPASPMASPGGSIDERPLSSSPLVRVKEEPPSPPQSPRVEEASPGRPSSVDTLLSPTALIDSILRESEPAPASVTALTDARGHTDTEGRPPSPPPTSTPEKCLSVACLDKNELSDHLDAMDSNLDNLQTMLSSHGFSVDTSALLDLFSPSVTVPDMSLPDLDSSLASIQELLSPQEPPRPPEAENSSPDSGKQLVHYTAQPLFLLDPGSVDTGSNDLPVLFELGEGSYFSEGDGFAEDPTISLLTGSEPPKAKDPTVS
Summary of the method: as §1

SPIC = target: T8, SPIC (Homo sapiens, UniProt Q8N5J4 1-248); settings: protein: recombinant; tags: N-terminal GST; dsDNA, one strand shown
T8 sequence: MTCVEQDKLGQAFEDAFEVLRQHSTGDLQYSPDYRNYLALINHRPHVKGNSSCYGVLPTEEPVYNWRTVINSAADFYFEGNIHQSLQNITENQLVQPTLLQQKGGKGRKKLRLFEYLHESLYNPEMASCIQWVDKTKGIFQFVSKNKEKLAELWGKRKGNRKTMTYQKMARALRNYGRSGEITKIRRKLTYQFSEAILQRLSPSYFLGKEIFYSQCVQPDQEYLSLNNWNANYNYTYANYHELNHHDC
Summary of the method: as §1

ELF4 = ELF4 (Homo sapiens, UniProt Q99607 1-663); settings: protein: recombinant; tags: N-terminal GST; dsDNA, one strand shown
Chain of ELF4 (Q99607 whole entry): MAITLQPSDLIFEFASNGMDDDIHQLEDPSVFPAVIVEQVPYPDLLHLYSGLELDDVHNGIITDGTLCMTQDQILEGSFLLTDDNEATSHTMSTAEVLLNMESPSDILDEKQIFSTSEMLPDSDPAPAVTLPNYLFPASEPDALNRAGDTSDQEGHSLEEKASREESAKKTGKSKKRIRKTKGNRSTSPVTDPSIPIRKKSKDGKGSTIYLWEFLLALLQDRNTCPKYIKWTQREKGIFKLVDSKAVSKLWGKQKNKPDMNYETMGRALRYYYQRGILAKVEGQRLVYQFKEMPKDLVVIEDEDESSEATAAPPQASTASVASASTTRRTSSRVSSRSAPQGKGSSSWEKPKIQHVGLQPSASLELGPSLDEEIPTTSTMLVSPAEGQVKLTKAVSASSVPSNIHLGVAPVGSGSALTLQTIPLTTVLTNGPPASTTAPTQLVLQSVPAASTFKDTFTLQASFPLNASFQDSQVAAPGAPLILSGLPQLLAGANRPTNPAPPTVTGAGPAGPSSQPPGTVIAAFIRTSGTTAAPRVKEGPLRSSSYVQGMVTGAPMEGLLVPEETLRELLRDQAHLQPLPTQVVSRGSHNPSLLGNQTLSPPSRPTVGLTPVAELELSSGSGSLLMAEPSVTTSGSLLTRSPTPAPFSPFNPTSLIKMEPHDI
Summary of the method: as §1

ELK4 = target: T9, ELK4 (Homo sapiens, UniProt P28324-2 1-405); settings: protein: recombinant; tags: N-terminal GST; dsDNA, one strand shown
T9 sequence: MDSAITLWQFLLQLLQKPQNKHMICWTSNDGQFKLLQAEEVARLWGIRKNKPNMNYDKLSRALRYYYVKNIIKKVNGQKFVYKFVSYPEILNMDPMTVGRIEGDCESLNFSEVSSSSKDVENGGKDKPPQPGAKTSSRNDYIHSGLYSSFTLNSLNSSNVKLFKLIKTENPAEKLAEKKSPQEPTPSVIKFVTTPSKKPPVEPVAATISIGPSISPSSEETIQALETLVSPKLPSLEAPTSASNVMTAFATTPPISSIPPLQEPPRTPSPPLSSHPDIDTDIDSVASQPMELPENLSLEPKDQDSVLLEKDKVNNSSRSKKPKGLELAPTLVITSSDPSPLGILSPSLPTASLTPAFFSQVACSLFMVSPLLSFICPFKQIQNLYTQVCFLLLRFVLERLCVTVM
Summary of the method: as §1

ETV2 = target: T10, ETV2 (Homo sapiens, UniProt O00321 1-342); settings: protein: recombinant; tags: N-terminal GST; dsDNA, one strand shown
T10 sequence: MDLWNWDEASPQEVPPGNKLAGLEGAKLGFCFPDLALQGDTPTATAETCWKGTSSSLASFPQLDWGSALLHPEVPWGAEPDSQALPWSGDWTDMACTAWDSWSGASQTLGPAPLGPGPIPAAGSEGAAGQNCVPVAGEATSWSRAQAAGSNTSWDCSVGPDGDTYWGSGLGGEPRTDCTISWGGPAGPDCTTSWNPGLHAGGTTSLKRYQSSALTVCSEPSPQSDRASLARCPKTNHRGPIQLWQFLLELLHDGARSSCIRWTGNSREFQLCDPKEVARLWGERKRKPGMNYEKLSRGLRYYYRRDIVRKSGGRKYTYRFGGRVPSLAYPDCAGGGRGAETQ
Summary of the method: as §1

ELF3 = target: T11, ELF3 (Homo sapiens, UniProt P78545 1-371); settings: protein: recombinant; tags: N-terminal GST; dsDNA, one strand shown
T11 sequence: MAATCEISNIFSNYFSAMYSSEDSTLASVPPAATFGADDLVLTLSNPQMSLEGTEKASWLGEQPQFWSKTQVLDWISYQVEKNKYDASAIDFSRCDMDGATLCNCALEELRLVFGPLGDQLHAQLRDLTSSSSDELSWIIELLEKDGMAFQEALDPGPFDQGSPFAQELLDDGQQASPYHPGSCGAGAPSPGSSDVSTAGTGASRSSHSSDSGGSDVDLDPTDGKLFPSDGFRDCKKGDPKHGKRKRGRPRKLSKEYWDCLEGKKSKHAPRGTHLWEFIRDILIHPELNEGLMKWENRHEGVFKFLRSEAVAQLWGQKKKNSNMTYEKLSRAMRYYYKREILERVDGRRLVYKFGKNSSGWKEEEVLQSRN
Summary of the method: as §1

CRX = CRX (Homo sapiens, UniProt O43186 1-299); settings: protein: recombinant; tags: N-terminal GST; dsDNA, one strand shown
Chain of CRX (O43186 whole entry): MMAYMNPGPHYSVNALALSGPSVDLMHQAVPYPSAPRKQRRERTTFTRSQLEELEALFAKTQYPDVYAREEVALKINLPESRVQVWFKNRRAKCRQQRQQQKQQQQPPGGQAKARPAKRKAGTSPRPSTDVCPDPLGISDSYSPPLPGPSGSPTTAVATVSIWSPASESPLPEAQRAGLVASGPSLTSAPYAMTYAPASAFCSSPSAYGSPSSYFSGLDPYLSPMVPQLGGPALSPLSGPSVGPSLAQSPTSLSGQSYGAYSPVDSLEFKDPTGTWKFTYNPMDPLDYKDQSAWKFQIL
Summary of the method: as §1

ETV1 = ETV1 (Homo sapiens, UniProt P50549 1-477); settings: protein: recombinant; tags: N-terminal GST; dsDNA, one strand shown
Chain of ETV1 (P50549 whole entry): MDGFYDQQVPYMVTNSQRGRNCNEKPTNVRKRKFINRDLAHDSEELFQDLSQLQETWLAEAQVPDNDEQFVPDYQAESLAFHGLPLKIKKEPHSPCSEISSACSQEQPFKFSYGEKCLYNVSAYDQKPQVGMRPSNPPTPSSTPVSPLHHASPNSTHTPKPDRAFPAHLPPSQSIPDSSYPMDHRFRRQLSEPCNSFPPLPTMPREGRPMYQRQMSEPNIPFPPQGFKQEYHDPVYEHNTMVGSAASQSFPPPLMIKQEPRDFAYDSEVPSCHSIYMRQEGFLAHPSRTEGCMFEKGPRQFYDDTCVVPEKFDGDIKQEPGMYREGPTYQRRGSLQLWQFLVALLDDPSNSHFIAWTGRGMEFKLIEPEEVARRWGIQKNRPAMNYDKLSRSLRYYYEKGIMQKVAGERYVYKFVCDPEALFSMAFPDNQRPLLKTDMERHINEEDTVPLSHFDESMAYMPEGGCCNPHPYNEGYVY
Summary of the method: as §1

CTGAGC
binding signal (FLI1): 1.08 fold enrichment (6-mer frequency, TF over GST control)
binding signal (ELK1): 1.15 fold enrichment (6-mer frequency, TF over GST control)
binding signal (GABPA): 1.18 fold enrichment (6-mer frequency, TF over GST control)
binding signal (ERG): 1.09 fold enrichment (6-mer frequency, TF over GST control)
binding signal (ELF1): 1.19 fold enrichment (6-mer frequency, TF over GST control)
binding signal (EHF): 1.18 fold enrichment (6-mer frequency, TF over GST control)
binding signal (SPI1): 1.11 fold enrichment (6-mer frequency, TF over GST control)
binding signal (SPIB): 1.06 fold enrichment (6-mer frequency, TF over GST control)
binding signal (ELK3): 1.18 fold enrichment (6-mer frequency, TF over GST control)
binding signal (FEV): 1.21 fold enrichment (6-mer frequency, TF over GST control)
binding signal (ETV5): 1.12 fold enrichment (6-mer frequency, TF over GST control)
binding signal (HSF1): 1.09 fold enrichment (6-mer frequency, TF over GST control)
binding signal (SPIC): 1.08 fold enrichment (6-mer frequency, TF over GST control)
binding signal (ELF4): 1.19 fold enrichment (6-mer frequency, TF over GST control)
binding signal (ELK4): 1.14 fold enrichment (6-mer frequency, TF over GST control)
binding signal (ETV2): 1.37 fold enrichment (6-mer frequency, TF over GST control)
binding signal (ELF3): 1.16 fold enrichment (6-mer frequency, TF over GST control)
binding signal (CRX): 1.3 fold enrichment (6-mer frequency, TF over GST control)
binding signal (ETV1): 1.15 fold enrichment (6-mer frequency, TF over GST control)
